Screening results deposited in PubChem by The Scripps Research Institute Molecular Screening Center.
Shown are actives, neighbours in structure and some others; about 1.8% of the full set was active somewhere.
LYPLA2 inh = LYPLA2 (human) inhibition in PME1 counter-screen | recombinant LYPLA2, FP-Rh probe fluorescence polarization | inhibition, % at 5.9 µM | hit rate 0.38% among 320,000 | AID 2177;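 active means inhibition above the screen-wide mean plus 3 SD, limit set per campaign, cut at about 26% in these data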
GSTO1 counter = GSTO1 inhibition, counter-screen for RBBP9 inhibitors. recombinant GSTO1, activity-based probe fluorescence polarization. inhibition, % at 5.96 µM. hit rate 1.1% among 300,000. P78417;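 active means inhibition above the campaign mean inhibition plus 3 SD, cut at about 35% in these data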
PME-1 inh = blocks human protein phosphatase methylesterase 1; hit rate 0.53% among 320,000; recombinant PME-1, FP-Rh probe fluorescence polarization; inhibition, % at 5.9 µM; AID 2130;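 active means inhibition above the campaign mean of all compounds plus 3 SD, cut at about 26% in these data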;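 further: competitive labeling of PME-1 active site by serine hydrolase directed probe; inhibitors block probe labeling so polarization falls and inhibition rises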
PAD4 FP inh = PAD4 (human) enzyme inhibition | Q9UM07 | recombinant PAD4, RCA probe fluorescence polarization | inhibition, % at 6.36 µM | hit rate 0.41% among 330,000;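 active means percent inhibition above a cutoff equal to the mean of all tested compounds plus 3 SD, cut at about 15% in these data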
Target sequence (Q9UM07 whole entry, looked up): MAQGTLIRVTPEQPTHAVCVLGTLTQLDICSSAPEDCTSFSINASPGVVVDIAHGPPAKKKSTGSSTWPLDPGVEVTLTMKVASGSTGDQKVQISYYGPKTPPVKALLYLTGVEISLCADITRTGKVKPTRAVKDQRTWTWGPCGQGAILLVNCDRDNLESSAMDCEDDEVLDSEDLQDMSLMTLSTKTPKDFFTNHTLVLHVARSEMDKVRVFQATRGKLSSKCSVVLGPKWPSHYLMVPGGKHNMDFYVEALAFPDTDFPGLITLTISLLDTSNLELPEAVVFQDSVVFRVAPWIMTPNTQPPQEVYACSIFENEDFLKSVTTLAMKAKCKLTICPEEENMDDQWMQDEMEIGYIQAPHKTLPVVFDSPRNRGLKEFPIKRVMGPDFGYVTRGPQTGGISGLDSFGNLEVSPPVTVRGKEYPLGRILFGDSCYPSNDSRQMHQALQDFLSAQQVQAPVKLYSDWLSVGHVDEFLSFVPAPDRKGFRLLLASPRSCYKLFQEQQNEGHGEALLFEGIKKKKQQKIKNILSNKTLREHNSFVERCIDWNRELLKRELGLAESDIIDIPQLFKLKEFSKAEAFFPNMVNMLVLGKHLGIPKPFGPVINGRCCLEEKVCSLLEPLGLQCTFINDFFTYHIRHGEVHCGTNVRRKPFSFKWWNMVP
LYPLA1 inh = blocks human lysophospholipase 1, a PME1 counter-screen; recombinant LYPLA1, FP-Rh probe fluorescence polarization; AID 2174; hit rate 0.16% among 320,000; inhibition, % at 5.9 µM; O75608;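 active means inhibition above the mean of all tested compounds plus 3 SD, set per campaign, cut at about 14% in these data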;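 further: inhibitors block serine hydrolase probe labeling of LYPLA1 so polarization falls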
Fam108B inh = counter-screen for RBBP9 inhibitors: inhibitors of mouse Fam108B | recombinant Fam108B, FP-Rh probe fluorescence polarization | inhibition, % at 9.51 µM | hit rate 0.33% among 300,000 | AID 1947;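 active means inhibition above the screen mean inhibition plus 3 SD, computed separately per campaign, cut at about 18% in these data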;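 further: inhibitors lower polarization as less probe binds the enzyme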
LYPLA2 conf = LYPLA2 (human) inhibition, confirmation counter-screen | shares compounds with LYPLA2 inh | recombinant LYPLA2, FP-Rh probe fluorescence polarization | inhibition, % at 5.9 µM | hit rate 72% among 1,100;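 active means mean inhibition across replicates above the hit cutoff set in the primary screen, cut at about 26% in these data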;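 further: blocked labeling of the enzyme by serine hydrolase FP-Rh probe lowers polarization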
LYPLA2 ABPP = LYPLA2 (human) inhibition, late stage results; rhLYPLA2 in mouse brain proteome, gel ABPP FP-Rh; inhibition, % at 20 µM; hit rate 30% among 150; AID 652029; shares compounds with LYPLA2 inh;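 active means inhibition of LYPLA2 enzyme probe labeling above about 50%, limit read from the data; inactive means inhibition below that limit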;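 further: loss of FP-Rh probe labeling of the LYPLA2 gel band measured as band density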
Hits are given with their value; . = inactive; / = not tested or not shown.

SMILES	LYPLA2 inh	GSTO1 counter	PME-1 inh	PAD4 FP inh	LYPLA1 inh	Fam108B inh	LYPLA2 conf	others
O=C(O)C1C2C=CC(C2)C1C(=O)NCc1ccc(Cl)cc1Cl (stereo unspecified)	.	.	.	.	.	.	/
O=C(OCC(=O)N1CCN(C(=O)COC(=O)c2ccc(O)cc2O)CC1)c1ccc(O)cc1O	28	.	.	.	.	.	27
COc1cccc(CN(C)C(=O)c2ccc(Oc3ccccc3)cc2)c1OC	30	.	.	.	.	.	.
CCOc1cccc(Nc2ccc([N+](=O)[O-])cn2)c1	28	.	.	.	.	.	.
Cc1cc(C)c2c(n1)SCC(=O)N2CC(=O)Nc1ccc(Br)c(C)c1	56	.	.	.	.	.	33
Cc1ccccc1N=Nc1ccc(O)c2ncccc12	.	.	.	.	.	.	/
Cc1cccc(Sc2ccc([N+](=O)[O-])cn2)c1	29	.	.	.	.	.	28
Cc1c(Cc2ccccc2)c(=O)oc2cc(OCc3ccc(C(=O)O)cc3)ccc12	28	.	.	.	.	.	52	LYPLA2 ABPP=.
CCOC(=O)c1sc(/N=C/N(C)C)nc1C	32	.	.	.	.	.	.
CC(=O)c1cccc(NC(=O)COC(=O)CCc2ccc(S(=O)(=O)N3CCOCC3)cc2)c1	.	.	.	.	.	.	/
O=C(Nc1ccc(C(=O)N2CCN(c3ccc(F)cc3)CC2)cc1)C1=CSCCO1	.	.	.	.	.	.	/
COc1ccc(S(=O)(=O)N2CCN(C(=O)c3cc(C)on3)CC2)cc1	.	/	.	.	.	/	/
O=C(Nc1ccc(N2CCN(C(=O)c3cccs3)CC2)cc1)c1ccccc1Cl	41	.	.	.	.	.	41
CCOC(=O)N1CCN(S(=O)(=O)c2ccc(F)c(C(=O)Nc3cccc(Cl)c3C)c2)CC1	40	.	.	.	.	.	41
CO/N=C/C(=N\Nc1ccc(C)cc1)C(=O)c1ccc(OC)cc1	.	.	.	.	.	.	/
CNC(=O)CN1C(=O)CSc2nc(C)cc(C)c21	.	.	.	.	.	.	/
CN(C(=O)c1ccc(NC(=O)Cc2ccc(NC(=O)C3CCCN(C(=O)C4CCCC4)C3)cc2)cc1)C1CC1 (stereo unspecified)	57	/	.	.	.	/	51	LYPLA2 ABPP=.
O=C(C1CCN(c2ncnc3c2nc2n3CCCCC2)CC1)N1CCN(c2cccc(Cl)c2)CC1	34	.	.	.	.	.	26
CCc1nc2ccccc2c(C(=O)OCc2nc3ccccc3c(=O)[nH]2)c1C	/	/	/	.	/	/	/
COc1ccc(N2CCN(C(=O)c3ccc(N(C)S(=O)(=O)c4ccc(C)cc4)cc3)CC2)cc1	50	.	.	.	.	.	55	LYPLA2 ABPP=.
COc1cc(/C=C2\C(=O)N(c3ccccc3)N=C2C)ccc1Oc1ccc([N+](=O)[O-])cc1[N+](=O)[O-]	31	.	.	44	.	.	.
Nc1ccc(Oc2ccc([N+](=O)[O-])cc2[N+](=O)[O-])cc1	54	.	.	.	.	.	57	LYPLA2 ABPP=.
Cc1ccccc1NC(=O)CN1C(=O)S/C(=C\c2cccn2-c2cccc(C(=O)O)c2)C1=O	50.0	.	.	.	.	.	74.3	LYPLA2 ABPP=64.0
O=C(CCC(=O)N1CCN(c2ccc(Cl)c(Cl)c2)CC1)c1ccccc1	37	.	.	.	.	.	31
O=C(c1ccc(N2CCN(C3CC(=O)N(c4ccc(F)cc4)C3=O)CC2)cc1)c1cccnc1 (stereo unspecified)	35	.	.	.	.	.	32
SMILES	LYPLA2 inh	GSTO1 counter	PME-1 inh	PAD4 FP inh	LYPLA1 inh	Fam108B inh	LYPLA2 conf	others
O=C(Nc1ccc(N2CCN(C(=O)c3cccs3)CC2)cc1)c1ccccc1F	27	.	.	.	.	.	.
COc1ccc(OCCOc2ccc(S(=O)(=O)N3CCCC3)cc2[N+](=O)[O-])cc1	30	/	.	.	.	/	30
CCOC(=O)C1CCCN(C(=O)Cn2ncc3c([nH]c4ccc(C)cc43)c2=O)C1 (stereo unspecified)	.	.	.	.	.	.	/
N#C/C(=C\c1coc2ccccc2c1=O)C(N)=S	.	.	.	.	.	.	/
O=C(CN1CCN(S(=O)(=O)c2ccc(F)c(F)c2)CC1)Nc1ccccc1C(=O)NC1CC1	.	/	.	.	.	/	/
O=[N+]([O-])c1ccc(Oc2ccc(F)cc2)c2ccncc12	57	.	.	.	.	.	54	LYPLA2 ABPP=.
Cc1ccc(Cl)cc1-c1ccc(C=Nc2ccc(N3CCOCC3)cc2)o1	.	.	.	.	.	.	/
CN(C(=O)c1ccc(NC(=O)Cc2ccc(NC(=O)C3CCCN(C(=O)C4CCCCC4)C3)cc2)cc1)C1CC1 (stereo unspecified)	57	/	.	.	.	/	51	LYPLA2 ABPP=.
Fc1ccc(CSc2ncnc3ccccc23)cc1	26	.	.	.	.	.	26
COc1ccc(N2CCN(C(=O)c3ccc(C(C)(C)C)cc3)CC2)cc1	78.8	.	.	.	.	.	86.7	LYPLA2 ABPP=86.0
CNC(=O)c1c(NC(=O)c2ccc(S(=O)(=O)N3CC(C)OC(C)C3)cc2)sc2c1CCN(C(C)C)C2 (stereo unspecified)	.	.	.	.	.	.	/
Cc1cc(C)c(C)c(S(=O)(=O)N2CCC(C(=O)OCC(=O)NC3CCS(=O)(=O)C3)CC2)c1C (stereo unspecified)	/	/	/	.	/	/	/
Cc1[nH][nH]c(=O)c1C(c1ccc(O)c(Br)c1)c1c(C)[nH][nH]c1=O	.	.	.	.	.	.	/
Cc1ccc(C)c(S(=O)(=O)NCc2ccc(C(=O)N3CCC(Cc4ccccc4)CC3)cc2)c1	45	.	.	.	.	.	47
O=[N+]([O-])c1ccc(Oc2cccc(Br)c2)c2ccncc12	81	.	.	.	.	.	79	LYPLA2 ABPP=57
O=C(CNC(=O)c1ccc(S(=O)(=O)N2CCCC2)cc1)N/N=C/c1c(Cl)cccc1Cl	26	.	.	.	.	.	.
COc1cccc(C(=O)/C=C/Nc2ccc(S(=O)(=O)Nc3ccc(C(C)=O)cc3)cc2)c1	.	.	.	.	.	.	/
CC(=O)c1ccc(N2CCN(c3ccnc4cc(Cl)ccc34)CC2)cc1	35.8	.	.	.	.	.	26.9
